Where two headings read alike, the source gives them in different places.
What was measured:
PLK4 = conditions: read-out: apparent Kd, n = 1
PRKAA2 = conditions: read-out: apparent Kd, n = 1

Lestaurtinib
potency estimated from few doses (PLK4; compound concentrations:100 nM and 1000 nM (sheet 'Lestaurtinib' of Supplementary Table 1),run:Lestaurtinib_02768_R1,Plate:MR028): 51.6 nM
potency estimated from few doses (PLK4; compound concentrations:100 nM and 1000 nM (sheet 'Lestaurtinib' of Supplementary Table 1),run:Lestaurtinib_02768_R2,Plate:MR028): 61.6 nM
potency estimated from few doses (PLK4; compound concentrations:100 nM and 1000 nM (sheet 'Lestaurtinib' of Supplementary Table 1),run:Lestaurtinib_02768_R3,Plate:MR028): 74.4 nM
potency estimated from few doses (PLK4; compound concentrations:100 nM and 1000 nM (sheet 'Lestaurtinib' of Supplementary Table 1),run:Lestaurtinib_02795_R1,Plate:MR022): 55.3 nM
potency estimated from few doses (PLK4; compound concentrations:100 nM and 1000 nM (sheet 'Lestaurtinib' of Supplementary Table 1),run:Lestaurtinib_02795_R2,Plate:MR022): 63.4 nM
potency estimated from few doses (PLK4; compound concentrations:100 nM and 1000 nM (sheet 'Lestaurtinib' of Supplementary Table 1),run:Lestaurtinib_02802_R1,Plate:MR029): 73 nM
potency estimated from few doses (PLK4; compound concentrations:100 nM and 1000 nM (sheet 'Lestaurtinib' of Supplementary Table 1),run:Lestaurtinib_02802_R2,Plate:MR029): 83.4 nM
potency estimated from few doses (PLK4; compound concentrations:100 nM and 1000 nM (sheet 'Lestaurtinib' of Supplementary Table 1),run:Lestaurtinib_02802_R3,Plate:MR029): 32.3 nM
potency estimated from few doses (PLK4; compound concentrations:100 nM and 1000 nM (sheet 'Lestaurtinib' of Supplementary Table 1),run:Lestaurtinib_02896_R1,Plate:MR030): 78.3 nM
potency estimated from few doses (PLK4; compound concentrations:100 nM and 1000 nM (sheet 'Lestaurtinib' of Supplementary Table 1),run:Lestaurtinib_02896_R3,Plate:MR030): 80.6 nM
potency estimated from few doses (PLK4; compound concentrations:100 nM and 1000 nM (sheet 'Lestaurtinib' of Supplementary Table 1),run:Lestaurtinib_03172_R1,Plate:MR031): 67.3 nM
potency estimated from few doses (PLK4; compound concentrations:100 nM and 1000 nM (sheet 'Lestaurtinib' of Supplementary Table 1),run:Lestaurtinib_03172_R3,Plate:MR031): 72.8 nM
potency estimated from few doses (PLK4; compound concentrations:100 nM and 1000 nM (sheet 'Lestaurtinib' of Supplementary Table 1),run:Lestaurtinib_03252_R1,Plate:MR032): 64.8 nM
potency estimated from few doses (PLK4; compound concentrations:100 nM and 1000 nM (sheet 'Lestaurtinib' of Supplementary Table 1),run:Lestaurtinib_03252_R2,Plate:MR032): 23.9 nM
potency estimated from few doses (PLK4; compound concentrations:100 nM and 1000 nM (sheet 'Lestaurtinib' of Supplementary Table 1),run:Lestaurtinib_03260_R2,Plate:MR033): 63.7 nM
potency estimated from few doses (PLK4; compound concentrations:100 nM and 1000 nM (sheet 'Lestaurtinib' of Supplementary Table 1),run:Lestaurtinib_03260_R3,Plate:MR033): 78.5 nM
potency estimated from few doses (PRKAA2; compound concentrations:100 nM and 1000 nM (sheet 'Lestaurtinib' of Supplementary Table 1),run:Lestaurtinib_02339_R1,Plate:MR001): 963 nM
potency estimated from few doses (PRKAA2; compound concentrations:100 nM and 1000 nM (sheet 'Lestaurtinib' of Supplementary Table 1),run:Lestaurtinib_02339_R3,Plate:MR001): 953 nM
potency estimated from few doses (PRKAA2; compound concentrations:100 nM and 1000 nM (sheet 'Lestaurtinib' of Supplementary Table 1),run:Lestaurtinib_02364_R1,Plate:MR002): 713 nM
potency estimated from few doses (PRKAA2; compound concentrations:100 nM and 1000 nM (sheet 'Lestaurtinib' of Supplementary Table 1),run:Lestaurtinib_02364_R2,Plate:MR002): 541 nM
potency estimated from few doses (PRKAA2; compound concentrations:100 nM and 1000 nM (sheet 'Lestaurtinib' of Supplementary Table 1),run:Lestaurtinib_02364_R3,Plate:MR002): 553 nM
potency estimated from few doses (PRKAA2; compound concentrations:100 nM and 1000 nM (sheet 'Lestaurtinib' of Supplementary Table 1),run:Lestaurtinib_02367_R1,Plate:MR003): 1320 nM
potency estimated from few doses (PRKAA2; compound concentrations:100 nM and 1000 nM (sheet 'Lestaurtinib' of Supplementary Table 1),run:Lestaurtinib_02367_R3,Plate:MR003): 892 nM
potency estimated from few doses (PRKAA2; compound concentrations:100 nM and 1000 nM (sheet 'Lestaurtinib' of Supplementary Table 1),run:Lestaurtinib_02381_R1,Plate:MR004): 1400 nM
potency estimated from few doses (PRKAA2; compound concentrations:100 nM and 1000 nM (sheet 'Lestaurtinib' of Supplementary Table 1),run:Lestaurtinib_02381_R2,Plate:MR004): 954 nM
potency estimated from few doses (PRKAA2; compound concentrations:100 nM and 1000 nM (sheet 'Lestaurtinib' of Supplementary Table 1),run:Lestaurtinib_02381_R3,Plate:MR004): 761 nM
potency estimated from few doses (PRKAA2; compound concentrations:100 nM and 1000 nM (sheet 'Lestaurtinib' of Supplementary Table 1),run:Lestaurtinib_02407_R1,Plate:MR005): 755 nM
potency estimated from few doses (PRKAA2; compound concentrations:100 nM and 1000 nM (sheet 'Lestaurtinib' of Supplementary Table 1),run:Lestaurtinib_02407_R3,Plate:MR005): 722 nM
potency estimated from few doses (PRKAA2; compound concentrations:100 nM and 1000 nM (sheet 'Lestaurtinib' of Supplementary Table 1),run:Lestaurtinib_02422_R3,Plate:MR006): 74.8 nM
potency estimated from few doses (PRKAA2; compound concentrations:100 nM and 1000 nM (sheet 'Lestaurtinib' of Supplementary Table 1),run:Lestaurtinib_02437_R2,Plate:MR007): 616 nM
potency estimated from few doses (PRKAA2; compound concentrations:100 nM and 1000 nM (sheet 'Lestaurtinib' of Supplementary Table 1),run:Lestaurtinib_02437_R3,Plate:MR007): 56.5 nM
potency estimated from few doses (PRKAA2; compound concentrations:100 nM and 1000 nM (sheet 'Lestaurtinib' of Supplementary Table 1),run:Lestaurtinib_02438_R1,Plate:MR008): 857 nM
potency estimated from few doses (PRKAA2; compound concentrations:100 nM and 1000 nM (sheet 'Lestaurtinib' of Supplementary Table 1),run:Lestaurtinib_02443_R3,Plate:MR009): 792 nM
potency estimated from few doses (PRKAA2; compound concentrations:100 nM and 1000 nM (sheet 'Lestaurtinib' of Supplementary Table 1),run:Lestaurtinib_02473_R1,Plate:MR010): 730 nM
potency estimated from few doses (PRKAA2; compound concentrations:100 nM and 1000 nM (sheet 'Lestaurtinib' of Supplementary Table 1),run:Lestaurtinib_02473_R2,Plate:MR010): 941 nM
potency estimated from few doses (PRKAA2; compound concentrations:100 nM and 1000 nM (sheet 'Lestaurtinib' of Supplementary Table 1),run:Lestaurtinib_02473_R3,Plate:MR010): 799 nM
potency estimated from few doses (PRKAA2; compound concentrations:100 nM and 1000 nM (sheet 'Lestaurtinib' of Supplementary Table 1),run:Lestaurtinib_02482_R1,Plate:MR011): 788 nM
potency estimated from few doses (PRKAA2; compound concentrations:100 nM and 1000 nM (sheet 'Lestaurtinib' of Supplementary Table 1),run:Lestaurtinib_02482_R2,Plate:MR011): 508 nM
potency estimated from few doses (PRKAA2; compound concentrations:100 nM and 1000 nM (sheet 'Lestaurtinib' of Supplementary Table 1),run:Lestaurtinib_02482_R3,Plate:MR011): 568 nM
potency estimated from few doses (PRKAA2; compound concentrations:100 nM and 1000 nM (sheet 'Lestaurtinib' of Supplementary Table 1),run:Lestaurtinib_02487_R1,Plate:MR012): 422 nM
potency estimated from few doses (PRKAA2; compound concentrations:100 nM and 1000 nM (sheet 'Lestaurtinib' of Supplementary Table 1),run:Lestaurtinib_02487_R3,Plate:MR012): 679 nM
potency estimated from few doses (PRKAA2; compound concentrations:100 nM and 1000 nM (sheet 'Lestaurtinib' of Supplementary Table 1),run:Lestaurtinib_02496_R1,Plate:MR013): 702 nM
